Reference: PubChem BioAssay AID504914 (The Scripps Research Institute Molecular Screening Center, 2011)
Some of the results follow. Active and inactive are the calls of the source. How the calls were made is not given here.

The compounds below were run against 5-hydroxytryptamine receptor 5A (Homo sapiens) (UniProt P47898) (assay: HTR5A inverse agonists, counter-screen for OPRM1-OPRD1 inverse agonist project, cell-based, luminescence (AID 504914;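 further: 0% = cells with DMSO and 100% = no-cell wells with DMSO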)). Settings: HTR5A-expressing cells, inverse agonism, at 9.3 µM, hits give high values.
Sequence of 5-hydroxytryptamine receptor 5A (Homo sapiens) (P47898 whole entry, looked up): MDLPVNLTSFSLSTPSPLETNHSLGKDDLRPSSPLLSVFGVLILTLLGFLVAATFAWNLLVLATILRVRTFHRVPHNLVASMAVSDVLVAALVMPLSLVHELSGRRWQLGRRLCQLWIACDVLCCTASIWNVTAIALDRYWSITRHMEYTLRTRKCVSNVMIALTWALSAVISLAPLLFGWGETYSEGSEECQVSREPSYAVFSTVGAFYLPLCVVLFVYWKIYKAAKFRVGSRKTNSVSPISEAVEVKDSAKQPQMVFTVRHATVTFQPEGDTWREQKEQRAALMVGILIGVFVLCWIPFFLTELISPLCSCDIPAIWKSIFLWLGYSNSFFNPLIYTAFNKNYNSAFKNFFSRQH
With `Cc1ccc(NNC(=O)c2cccs2)cc1Cl` the inhibition was -15% (inactive).
For `CCOc1ccc(NC(=O)c2cccc3c2C(=O)N(CC2CCCO2)C3)cc1` (stereo unspecified), the inhibition was -4.42% (inactive).
`Cc1cccc(C)c1NC(=O)C(Cl)C(=O)c1ccccc1` (stereo unspecified) was tested, and the inhibition was -75.6% (inactive).
`CCOC(=O)CN1C(=O)C(=O)c2cc(C)ccc21` was tested, and the inhibition was 12.5% (inactive).
In the case of `Cc1ccc(C(=O)CNc2ccc(F)cc2)cc1`, the inhibition is reported as -0.52% (inactive).
`COC(=O)Cc1c(-c2[nH]c3ccccc3c2CC(=O)OC)[nH]c2ccccc12` was tested, and the inhibition was -66.2% (inactive).
In the case of `CSCCC(NC(=O)COc1ccccc1)C(=O)OCC(=O)c1cc2ccccc2o1` (stereo unspecified), the inhibition is reported as 12% (inactive).
For `Cc1ccc(NC2(C#N)C(=O)Nc3ccccc32)cc1` (stereo unspecified), the inhibition was -97.2% (inactive).
With `Cc1ccc2c(c1)C(O)(CC(=O)c1cccnc1)C(=O)N2` (stereo unspecified) the inhibition was 0% (inactive).
`CC(C)OC(=O)CN1C(=O)C(=O)c2ccccc21` was tested, and the inhibition was 4.72% (inactive).
`CN(O)C(=S)c1ccccc1` was tested, and the inhibition was 26.7% (inactive).
`Oc1ccc(N=Nc2nccs2)c(O)c1` was tested, and the inhibition was 23.3% (inactive).
`CN(c1ccccc1)S(=O)(=O)c1ccc(NC(=O)COc2ccccc2)cc1` was tested, and the inhibition was -4.8% (inactive).
With `N#CC1=C(N)C(C#N)(C#N)[C@H](c2ccsc2)[C@H]2COCC=C12` the inhibition was -8.6% (inactive).
In the case of `Cc1cccc(N=Nc2c(O)[nH]c3ccc(F)cc23)c1`, the inhibition is reported as 22.6% (inactive).
With `O=[N+]([O-])/C=C/c1ccc2c(ccn2Cc2ccccc2)c1` the inhibition was -16.4% (inactive).
`CN(C)/C=C1/Nc2ccccc2C1=O` was tested, and the inhibition was 5.59% (inactive).
In the case of `COc1cc(NS(=O)(=O)c2ccc3ccccc3c2)c2ncccc2c1`, the inhibition is reported as -111% (inactive).
In the case of `O=C1C(=O)N(CC2COc3ccccc3O2)c2ccccc21` (stereo unspecified), the inhibition is reported as 12% (inactive).
For `O=C1C(=O)N(c2ccccc2)c2ccccc21`, the inhibition was 19% (inactive).
With `Cc1cccc2c1N(CCOc1ccccc1)C(=O)C2=O` the inhibition was 10.3% (inactive).
In the case of `Cc1cccc2c1N(CC(=O)OC(C)C)C(=O)C2=O`, the inhibition is reported as -14.5% (inactive).
In the case of `CCCCC(=O)NNC(=S)NC(=O)C(c1ccccc1)c1ccccc1`, the inhibition is reported as -76% (inactive).
For `C=CCn1c(N)c(C(=O)OCC(C)C)c2nc3ccccc3nc21`, the inhibition was 10.8% (inactive).
With `O=C(CCl)NNc1cccc(Cl)n1` the inhibition was 8.61% (inactive).
In the case of `CCOC(=O)CN1C(=O)C(O)(CC(=O)c2ccccn2)c2ccccc21` (stereo unspecified), the inhibition is reported as 10.2% (inactive).
